BoNT-F LC inh = inhibitors of Botulinum neurotoxin F light chain protease; Multiplex microsphere protease cleavage assay, flow cytometry; inhibition, % at 10 µM; hit rate 0.22% among 360,000; AID 588497; in the data active = inhibition above about 35%, passing the limit was not always enough; inconclusive = no clear call, values can overlap the other calls
Anthrax LF prot = inhibitors of Bacillus anthracis lethal factor protease; P15917; multiplex microsphere protease cleavage assay, LF; inhibition, % at 10 µM; hit rate 0.12% among 360,000
Target sequence (P15917 whole entry, looked up): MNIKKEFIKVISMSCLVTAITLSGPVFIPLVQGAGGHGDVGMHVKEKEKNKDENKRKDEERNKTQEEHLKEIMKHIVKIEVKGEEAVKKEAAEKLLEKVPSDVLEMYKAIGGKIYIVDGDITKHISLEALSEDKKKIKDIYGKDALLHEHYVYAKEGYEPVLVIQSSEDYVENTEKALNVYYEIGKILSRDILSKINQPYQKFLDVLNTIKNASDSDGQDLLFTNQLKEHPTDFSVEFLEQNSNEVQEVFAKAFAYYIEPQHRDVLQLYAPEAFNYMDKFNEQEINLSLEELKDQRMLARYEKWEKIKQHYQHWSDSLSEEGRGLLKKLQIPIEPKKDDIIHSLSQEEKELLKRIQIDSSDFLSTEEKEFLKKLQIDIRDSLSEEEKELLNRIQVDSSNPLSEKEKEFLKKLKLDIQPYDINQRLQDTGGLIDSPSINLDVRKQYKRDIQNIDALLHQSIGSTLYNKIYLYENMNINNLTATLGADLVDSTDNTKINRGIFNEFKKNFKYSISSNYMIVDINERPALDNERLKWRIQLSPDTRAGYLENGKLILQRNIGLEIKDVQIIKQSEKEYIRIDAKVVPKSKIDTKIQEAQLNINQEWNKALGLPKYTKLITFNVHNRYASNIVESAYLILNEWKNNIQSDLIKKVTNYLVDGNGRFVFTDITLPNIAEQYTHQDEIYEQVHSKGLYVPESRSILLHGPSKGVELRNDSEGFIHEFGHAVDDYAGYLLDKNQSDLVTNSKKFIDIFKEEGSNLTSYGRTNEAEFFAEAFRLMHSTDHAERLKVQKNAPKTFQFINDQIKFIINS
SSB-PriA inh = inhibitors of Klebsiella pneumoniae PriA binding to SSB C-terminal tail; AlphaScreen SSBct-PriA binding, biotinylated peptide; inhibition, % at 33 µM; hit rate 0.6% among 430,000; AID 1272365; in the data active = inhibition mostly above about 37%, no sharp cut-off; inactive = mostly below about 20%
BoNT-A LC inh2 = BoNT A light chain protease inhibition; multiplex microsphere protease substrate cleavage, flow cytometry; inhibition, % at 10 µM; hit rate 0.17% among 360,000
Autofluor counter = compound fluorescence in toxin protease inhibitor counterscreen; compound autofluorescence counterscreen, microsphere flow cytometry; stronger effect = higher value; fluorescence intensity (test concentration not listed); hit rate 3.1% among 360,000; AID 624483; in the data active = fluorescence intensity above about 16000; inconclusive = no clear call, values can overlap the other calls
Hits are given with their value; – = inactive; ? = inconclusive; · = not tested or not shown. An excerpt weighted towards active compounds, which were near 3.1% of everything screened. Rule as the data show it, unless noted: active = inhibition above about 30%; inconclusive = no clear call, values can overlap the other calls; inactive = below that.

SMILES	BoNT-F LC inh	Anthrax LF prot	SSB-PriA inh	BoNT-A LC inh2	Autofluor counter
CCCCNC(=O)c1c(N)n(CCCOC)c2nc3ccccc3nc12	–	–	–	–	21009
COc1ccc(-c2nn(CC(=O)NC3CCCC3)c(=O)c3nc(C)sc23)cc1OC	·	·	–	·	·
CC(N=Cc1c(O)[nH]c(=O)[nH]c1=O)c1ccccc1 (stereo not drawn)	–	–	–	–	17759
CCN1CCN(C(=O)CN(C)S(=O)(=O)c2ccc(OC)c(C)c2)CC1	–	–	–	–	–
Cn1c(=O)c2c(-c3ccccc3)n(-c3cc(Cl)c([N+](=O)[O-])cc3O)cc2n(C)c1=O	–	–	·	–	21612
O=C1C(c2ccc(F)cc2)N(Cc2ccc3c(c2)OCO3)C(=O)CN1C1CCCCC1 (stereo not drawn)	–	–	–	–	20863
COC(=O)c1ccc(Cl)c(NC(C)=O)c1	–	–	–	?	21958
CCc1c(C#N)c(N)nc(SCC(=O)OCc2ccccc2)c1C#N	–	–	–	–	17979
O=C(Nc1scc(-c2ccccc2)c1C(=O)O)c1ccccc1F	?	–	–	–	–
Cc1cccc(OCc2nc(-c3nonc3N)no2)c1C	–	–	–	?	22795
Cc1cc(C(F)(F)F)c(C#N)c(SCC(=O)Nc2nc3ccccc3s2)n1	–	–	–	–	–
NNC(=O)c1ccc(COc2ccccc2)cc1	–	–	–	–	–
Cc1nc(C)c(C(=O)Nc2ccc(Oc3ccccc3)cc2)o1	–	–	–	–	19915
O=C(Nc1c2c(nn1-c1cccc(Cl)c1)C[S@@](=O)C2)C1CC1	·	·	–	·	·
O=C(O)CC1CCCCN1S(=O)(=O)c1ccc(Cl)cc1 (stereo not drawn)	·	·	–	·	·
O=C(NC1CCCCC1)N1CCCC1	–	–	–	–	21923
COC(=O)c1c(NC(=O)Cc2cccs2)sc(C)c1C	–	–	–	–	21860
CCC(=O)N(CC)C1=C(O)c2ccccc2C(=O)C1=O	–	–	–	–	20676
Cc1ccccc1-n1c(SCC(=O)Nc2ccc3c(c2)OCO3)nnc1-c1ccccn1	–	–	42	–	–
Cc1ccc(C)c2[nH]c(=O)c(CN(CC3CCCO3)S(=O)(=O)c3ccc4c(c3)OCCO4)cc12 (stereo not drawn)	–	–	–	–	–
O=C(Cc1noc2ccccc12)NCc1cccs1	·	·	–	·	·
CC(=O)c1sc(NN=C2CC3CCC2(C)C3(C)C)nc1C (stereo not drawn)	·	·	–	·	·
CCSc1nc2sc3c(c2c(=O)n1-c1ccccc1)CCN(C)C3	–	–	–	–	–
CN(C)c1ncc(NC(=O)C(C)(C)C)cn1	·	·	–	·	·
CC(C)c1[nH]nc2c1C(c1cccnc1)C(C#N)=C(N)O2 (stereo not drawn)	–	–	–	–	19924
SMILES	BoNT-F LC inh	Anthrax LF prot	SSB-PriA inh	BoNT-A LC inh2	Autofluor counter
Nc1nc(SCC(=O)NCCc2ccccc2)[nH]c(=O)c1NC(=O)c1ccc(Cl)cc1	·	·	–	·	·
Cc1ccc(C(=O)NCc2ccco2)cc1S(=O)(=O)Nc1cccc(Cl)c1	–	–	–	?	21942
CCN(Cc1ccccc1)Cc1c(C)[nH]c2c(C)c(C)ccc2c1=O	–	–	–	?	20905
Cc1ccc(C)c(Cn2nnc3c(=O)[nH]c(C4CCN(C(=O)c5cccs5)CC4)nc32)c1	–	–	–	–	–
CCCCc1nnc(SCCSc2nnc(CCCC)n2N)n1N	–	–	–	–	23554
N#CCCCCn1c(-c2cncs2)nc2ccccc21	–	–	–	–	–
Cc1cc(CNC(=O)Nc2cccc(C(F)(F)F)c2)nc(N2CCCCC2)n1	·	·	–	·	·
Cc1cccc(-n2c(SCC(=O)N3CCCC3)nc3n[nH]c(C)c3c2=N)c1	–	–	–	?	22446
CC(C)(Oc1ccc(Cl)cc1)C(=O)N1CCSC1c1ccsc1 (stereo not drawn)	·	·	–	·	·
N#CC(C#N)=C1C=C2C=C(N3CCCCCC3)CCC2CC1 (stereo not drawn)	177	84	–	48	97979
CC(=O)c1ccc(NC(=O)C(C)Sc2nnnn2C)cc1 (stereo not drawn)	–	–	–	–	23749
O=C(NCCCn1ncccc1=O)c1cc2n(n1)CCCO2	·	·	–	·	·
Cc1c(NC(=O)c2n[nH]c(=O)c3ccccc23)c(=O)n(-c2ccccc2)n1C	–	–	–	–	21768
COc1ccc(S(=O)(=O)Nc2ccc3c(c2)NC(=O)C(C)(C)CO3)cc1C	·	·	–	·	·
CCn1c2ccccc2c2nnc(SCC(=O)Nc3ncccn3)nc21	–	–	–	?	21373
Cc1cc(OC(=O)N2CCOCC2)cc(C)c1Cl	–	–	–	–	–

Compound activity: PubChem BioAssay, several laboratories
